NPC1 prom act – activates the NPC1 promoter; Huh7 NPC1 promoter luciferase reporter, 24 h; hit rate 2.4% among 320,000; Potency, µM (top dose mostly 9.22 µM), for inactives: at the top dose activation, hits mostly activators; AID 485313; note: % of control where 0% means no effect; nearly all actives have a fitted effect of over 60% in size
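Luciferase expression driven by the NPC1 promoter was measured in stably transfected Huh7 cells after a 24 h compound incubation, using a luciferase reagent and a luminescence read.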
ELG1 repair inh – blocks ELG1-dependent DNA repair in HEK293T cells; HEK293T ELG1-luciferase reporter, luminescence, 16 h; DNA damage induced by 5-fluorouridine; Potency, µM (top dose mostly 46.1 µM), inactives show at the top dose activity change, negative = inhibition, usual class: inhibitors; hit rate 2.3% among 330,000; note: % is set by controls: 0 for no effect and ±100 for the full control effect; nearly all actives have a fitted effect of over 55% in size
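Reporter activity after DNA damage by 5-fluorouridine is monitored. Compound-treated cells incubate 16 hr at 37 °C, then ONE-Glo is added for 30 min before luminescence reading.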
Rab9 prom act – Rab9 promoter activation; AID 485297; hit rate 2.8% among 320,000; Potency, µM (titrated, usually from 9.22 µM), for inactives: at the top dose activation, negative = inhibition, usual class: activators; Huh7 Rab9 promoter-luciferase reporter, luminescence, 24 h; note: % of control where 0% means no effect; nearly all actives have a fitted effect of over 60% in size
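Using Huh7 cells stably transfected with Rab9 promoter–luciferase, compounds were incubated 24 h at 37 °C, 5% CO2; luciferase luminescence was read 10 min after reagent addition.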
ELG1 genotoxic – inducers of genotoxicity in HEK293T ELG1-luciferase cells; HEK293T ELG1-luciferase reporter, luminescence, 16 h; Potency, µM (top dose mostly 46 µM), inactives show top-dose activity change, positive = activation, hits mostly activators; hit rate 1.3% among 330,000; note: % of control where 0% means no effect; nearly all actives have a fitted effect of over 60% in size
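DMSO vehicle served as control against compound-treated ELG1-luciferase HEK293T cells; exposure lasted 16 hr at 37 °C and 5% CO2, followed by ONE-Glo luminescence detection after 30 min.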
SMN2 splice up – increases expression of the SMN2 splice variant; Potency, µM (series often up to 46.1 µM), inactives show at the highest dose activity change, positive = activation, most hits filed as activators; HEK293 SMN2-luciferase splicing reporter, luminescence, 30-36 h; hit rate 2.8% among 210,000; note: % of control where 0% means no effect; nearly all actives have a fitted effect of over 55% in size
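qHTS luciferase splicing reporter: luminescence rises when SMN2 exon 7 is included in transfected HEK293 cells. Compound exposure lasted 30-36 h at 37C, with 4.5 mM final sodium butyrate as control, followed by a ONE-Glo read.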
FLuc modulator – inhibits or activates purified firefly luciferase, miR-21 counter-screen; Potency, µM (doses to about 57.5 µM), for inactives: at the top dose activity change, negative = inhibition, usual class: inhibitors; AID 588342; purified FLuc, Km substrates, luminescence inhibition; hit rate 6.9% among 360,000; P08659;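 note: plate controls were vehicle for no effect and reference inhibitor for full effect; nearly all actives have a fitted effect of over 55% in size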
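Biochemical qHTS of compounds, final roughly 60 µM downward over six points, against 10 nM purified firefly luciferase using Km concentrations of substrates (10 uM D-luciferin, 10 uM ATP) in Tris acetate pH 7.5 buffer; luminescence output.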
ELG1 FLuc counter – luciferase inhibition in cell-free luciferin readout for ELG1 hits; hit rate 3% among 350; AID 624247; shares compounds with ELG1 repair inh; cell-free firefly luciferase luminescence counter-screen, ViewLux; Potency, µM (doses to about 46.1 µM), for inactives: at the highest dose activity change, negative = inhibition, most hits filed as inhibitors; note: % is set by controls: 0 for no effect and ±100 for the full control effect
ELG1 Luc conf – confirmation of human ELG1-dependent DNA repair inhibitors. HEK293T ELG1-luciferase levels, luminescence; cells co-treated with 5-fluorouridine. hit rate 68% among 670. Potency, µM (top dose mostly 46.1 µM), for inactives: at the highest dose activity change, negative = inhibition, most hits filed as inhibitors. AID 624248. shares compounds with ELG1 repair inh; note: % is set by controls: 0 for no effect and ±100 for the full control effect; nearly all actives have a fitted effect of over 55% in size
Target sequence (Q96QE3 whole entry, looked up): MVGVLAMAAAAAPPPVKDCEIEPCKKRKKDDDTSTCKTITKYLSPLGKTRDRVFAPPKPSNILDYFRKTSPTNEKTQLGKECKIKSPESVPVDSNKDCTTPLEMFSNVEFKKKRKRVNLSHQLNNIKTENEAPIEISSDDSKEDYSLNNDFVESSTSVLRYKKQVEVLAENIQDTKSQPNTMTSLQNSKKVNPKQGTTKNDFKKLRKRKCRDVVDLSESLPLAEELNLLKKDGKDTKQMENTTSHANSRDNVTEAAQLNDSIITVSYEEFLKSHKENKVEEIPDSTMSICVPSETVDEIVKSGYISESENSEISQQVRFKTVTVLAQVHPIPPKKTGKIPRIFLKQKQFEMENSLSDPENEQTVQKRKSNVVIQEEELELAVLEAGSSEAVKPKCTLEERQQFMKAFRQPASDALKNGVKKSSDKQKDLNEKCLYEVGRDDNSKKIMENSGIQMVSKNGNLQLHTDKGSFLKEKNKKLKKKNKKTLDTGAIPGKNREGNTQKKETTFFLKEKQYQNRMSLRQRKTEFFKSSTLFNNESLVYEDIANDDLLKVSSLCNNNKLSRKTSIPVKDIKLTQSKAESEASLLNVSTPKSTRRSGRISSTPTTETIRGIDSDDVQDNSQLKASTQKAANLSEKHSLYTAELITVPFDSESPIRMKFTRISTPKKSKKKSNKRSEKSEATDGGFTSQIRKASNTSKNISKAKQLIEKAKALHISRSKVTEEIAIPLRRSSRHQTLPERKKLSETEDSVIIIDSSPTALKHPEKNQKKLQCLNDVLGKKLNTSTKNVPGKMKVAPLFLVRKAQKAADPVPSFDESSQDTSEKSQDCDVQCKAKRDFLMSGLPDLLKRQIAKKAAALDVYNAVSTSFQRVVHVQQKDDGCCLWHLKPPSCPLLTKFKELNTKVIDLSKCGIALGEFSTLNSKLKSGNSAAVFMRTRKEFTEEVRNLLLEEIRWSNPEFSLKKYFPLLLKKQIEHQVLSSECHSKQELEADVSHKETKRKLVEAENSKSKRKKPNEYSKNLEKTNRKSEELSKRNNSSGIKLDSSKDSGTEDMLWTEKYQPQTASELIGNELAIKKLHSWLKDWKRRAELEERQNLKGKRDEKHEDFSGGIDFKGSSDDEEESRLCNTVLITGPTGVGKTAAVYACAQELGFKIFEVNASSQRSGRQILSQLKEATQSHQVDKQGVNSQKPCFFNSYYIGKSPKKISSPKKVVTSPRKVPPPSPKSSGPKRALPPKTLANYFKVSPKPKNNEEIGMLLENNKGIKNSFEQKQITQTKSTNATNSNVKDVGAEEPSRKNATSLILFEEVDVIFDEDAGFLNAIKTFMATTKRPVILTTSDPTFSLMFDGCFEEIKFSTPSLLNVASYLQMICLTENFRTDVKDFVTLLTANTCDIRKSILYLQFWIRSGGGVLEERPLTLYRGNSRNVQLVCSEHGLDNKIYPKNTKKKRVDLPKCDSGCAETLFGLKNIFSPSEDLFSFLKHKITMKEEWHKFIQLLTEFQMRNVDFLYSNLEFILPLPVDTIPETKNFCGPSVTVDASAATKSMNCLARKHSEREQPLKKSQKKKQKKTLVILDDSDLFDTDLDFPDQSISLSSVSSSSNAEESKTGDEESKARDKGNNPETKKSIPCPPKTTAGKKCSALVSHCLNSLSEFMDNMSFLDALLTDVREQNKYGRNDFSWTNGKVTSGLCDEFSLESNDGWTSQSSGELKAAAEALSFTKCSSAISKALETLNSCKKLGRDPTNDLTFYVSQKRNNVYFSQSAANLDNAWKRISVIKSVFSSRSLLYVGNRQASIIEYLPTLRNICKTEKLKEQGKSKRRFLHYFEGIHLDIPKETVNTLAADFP
ELG1 MMS Luc – inhibits ELG1-dependent repair under MMS stimulation in HEK293T cells; shares compounds with ELG1 repair inh; HEK293T luciferase-tagged ELG1 level, MMS stimulated; Potency, µM (titrated, usually from 46.1 µM), without a hit: at the top dose activity change, negative = inhibition, actives largely listed as inhibitors; hit rate 53% among 670; note: % is set by controls: 0 for no effect and ±100 for the full control effect; nearly all actives have a fitted effect of over 60% in size
ELG1 5FU viab – confirmation of ELG1 repair inhibitors: viability with 5FU; shares compounds with ELG1 repair inh; cell viability with 5-FU, ELG1-dependent repair; Potency, µM (top dose mostly 46.1 µM), without a hit: top-dose activity change, negative = viability loss, usual class: cytotoxic; 670 tested, under 10 active;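 note: ELG1-luc HEK293T cells cotreated with 5-fluorouridine at 10 µM final; viability measured 16 h after compound addition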
ELG1 MMS viab – confirmation of ELG1 repair inhibitors: viability with MMS | AID 624251 | hit rate 33% among 670 | Potency, µM (top dose mostly 46.1 µM), without a hit: at the top dose activity change, negative = viability loss, usual class: cytotoxic | Cell viability with MMS, ELG1-dependent DNA repair | shares compounds with ELG1 repair inh;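 note: ELG1-luc HEK293T cells co-treated with 10 µM MMS; viability read 16 h after compound addition; % is set by controls: 0 for no effect and ±100 for the full control effect; nearly all actives have a fitted effect of over 60% in size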
ELG1 unstim viab – counter-screen for ELG1 repair inhibitors: unstimulated cell viability; cell viability counter-screen, unstimulated, luminescence; AID 624252; hit rate 8% among 900; Potency, µM (titrated, usually from 45.9 µM), for inactives: at the top dose activity change, negative = loss of viability, most hits filed as cytotoxic; shares compounds with ELG1 repair inh;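 note: compound exposure lasted 16 hours before reading; % is set by controls: 0 for no effect and ±100 for the full control effect; nearly all actives have a fitted effect of over 55% in size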
FLuc biochem – firefly luciferase inhibition counter-screen | shares compounds with ELG1 repair inh | purified firefly luciferase, luminescence counter-screen | Potency, µM (highest dose often 57.5 µM), for inactives: at the top dose activity, negative = inhibition, hits mostly inhibitors | hit rate 10% among 350; note: % is set by controls: 0 for no effect and ±100 for the full control effect
Active calls of the source: *; ? = inconclusive; . = not tested or not shown. A selection: hits, their analogues and other compounds. The true share with any hit is near 9.2%. Calls come from the whole dose curve; as a rule, active = well fitted curve in the direction sought with a large enough effect; inconclusive = small, poorly fitted or top-dose-only effect, or another doubt; inactive = no such curve, though single readings can be large; an effect the other way counts as inactive or inconclusive. Potency is the fitted concentration of half-maximal effect.

SMILES	NPC1 prom act	ELG1 repair inh	Rab9 prom act	ELG1 genotoxic	SMN2 splice up	FLuc modulator	ELG1 Luc conf	ELG1 MMS Luc	ELG1 5FU viab	ELG1 MMS viab	ELG1 unstim viab	others
CC1CN(S(=O)(=O)c2ccc(C(=O)NCCCn3ccnc3)cc2)CC(C)O1 (stereo not given)	1%	0.73µM*	-2%	-18%	-50%	1%	5%	0.028µM*	-3%	0.032µM*	?	ELG1 FLuc counter=?;FLuc biochem=-7%
Cn1c(=O)c2c(nc(Oc3ccc4ccccc4c3)n2C)n(C)c1=O	10%	4.1µM*	1%	-31%	-28%	1%	8.9µM*	13µM*	?	?	-4%
S=C1NC[C@H](Cc2ccccc2)N1CCc1cccc2ccccc12	-4%	?	0%	-5%	.	-1%	.	.	.	.	.
CCC(=O)Oc1ccc(C(=O)Nc2cccc(NC(=O)c3ccco3)c2)cc1	0%	-2%	-2%	-9%	.	?	.	.	.	.	.
O=C(CCl)Nc1ccc2c(c1)OCO2	-10%	8%	-10%	-10%	-59%	-7%	.	.	.	.	.
COC(=O)c1ccc2c(=O)n(CCCCCC(=O)N3CCN(c4ccccc4)CC3)c(=O)[nH]c2c1	-2%	7.3µM*	-2%	-32%	-27%	-12%	8.9µM*	7.9µM*	?	10µM*	20µM*	ELG1 FLuc counter=22µM*;FLuc biochem=-2%
Cc1nn(C)cc1/C=C1\SC(=S)NC1=O	-1%	?	-1%	0%	2%	?	.	.	.	.	.
Cc1ccc2c(c1)sc1nc(=O)n(-c3ccccc3)c(=O)n12	0.56µM*	?	0.32µM*	?	.	?	.	.	.	.	1%	ELG1 FLuc counter=54%;FLuc biochem=?
CC(C)n1nnnc1-c1ccc(Cl)cc1	-5%	6%	2%	-1%	-11%	-1%	.	.	.	.	.
CC1CN(C(=O)COC(=O)/C=C/c2cccc([N+](=O)[O-])c2)CC(C)O1 (stereo not given)	.	1.5µM*	.	-6%	.	.	-17%	?	-5%	?	?
OCC1OC(n2cnc3c(=S)nc[nH]c32)C(O)C1O (stereo not given)	.	.	.	.	-38%	.	?	?	?	?	6.3µM*	ELG1 FLuc counter=9%;FLuc biochem=1%
